According to PubChem BioAssay AID1220 (Sanford-Burnham Center for Chemical Genomics, 2008):
About 1,300 (0.68%) of roughly 190,000 compounds were called active. The full list was thinned out, with actives kept by preference. Unmarked numbers belong to inactive results. No stated cut-off is given here; in the data, active means inhibition above about 50%; inactive means the rest.

The molecules below were run against Mannose-6-phosphate isomerase (Homo sapiens) (UniProt P34949) (assay: MPI inhibition at elevated mannose 6-phosphate – biochemical, fluorescence intensity, high mannose 6-phosphate, primary screen (AID 1220)). Details: recombinant PMI enzyme, coupled fluorescence intensity; at 20 µM; active compounds read high.
Chain of Mannose-6-phosphate isomerase (Homo sapiens) (P34949 whole entry, looked up): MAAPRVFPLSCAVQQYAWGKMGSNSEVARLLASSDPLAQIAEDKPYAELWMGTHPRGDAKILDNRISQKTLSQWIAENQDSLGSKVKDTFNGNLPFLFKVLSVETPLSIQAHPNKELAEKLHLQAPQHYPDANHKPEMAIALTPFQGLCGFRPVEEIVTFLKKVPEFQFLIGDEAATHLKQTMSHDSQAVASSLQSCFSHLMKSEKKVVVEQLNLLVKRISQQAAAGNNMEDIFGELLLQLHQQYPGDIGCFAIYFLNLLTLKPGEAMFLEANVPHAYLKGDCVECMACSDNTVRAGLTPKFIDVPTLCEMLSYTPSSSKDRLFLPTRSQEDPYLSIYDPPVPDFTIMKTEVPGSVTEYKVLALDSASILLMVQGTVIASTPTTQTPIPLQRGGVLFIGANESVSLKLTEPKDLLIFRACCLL
In the case of `Cc1[nH]c2ccccc2c1CCNC(=O)c1ccc2c(c1[N+](=O)[O-])C(=O)c1ccccc1C2=O`, the inhibition was 53.9% (active).
For `Oc1ccc2c(c1)C1CCCC1(N1CCOCC1)O2` (configuration not stated), the inhibition was 24.6%.
`Cc1cc(C)cc(NC(=O)C2(c3cccs3)CCOCC2)c1` showed an inhibition of 3.6%.
In the case of `COc1ccc(Cn2c(SCc3ccc(C)cc3)nc3cc(OC)c(OC)cc3c2=N)cc1Cl`, the inhibition was 1.9%.
In the case of `O=S(=O)(c1ccc(NC(=S)Nc2ccc3c(c2)OCO3)cc1)N1CCOCC1`, the inhibition was 52.2% (active).
Work on `O=C(COc1cccc2cccnc12)Nc1ccccc1` yielded an inhibition of 5.4%.
`COc1ccccc1C(=O)Nc1ccccc1SC` gave an inhibition of 10.6%.
Work on `O=C(CN1CCC(NC(=O)Cc2ccccc2)CC1)Nc1ccccc1Br` yielded an inhibition of -0.4%.
`CCN1CCN(CCOCCOc2ccccc2-c2ccccc2)CC1` gave an inhibition of -4.3%.
Molecule `O=C(CN(C(=O)CNS(=O)(=O)c1ccccc1)c1ccc2c(c1)OCCO2)NCc1ccco1` has an inhibition of -2.1%.
Work on `CC(C)(C)c1cc2cccnc2n1Cc1cccc(Cl)c1` yielded an inhibition of 1.9%.
With `CC(C)C(=O)NC(c1ccco1)c1c(O)ccc2ccccc12` (configuration not stated) the inhibition was 56.9% (active).
`N#C/C(=C\c1ccc(O)c([N+](=O)[O-])c1)c1nc2ccccc2s1` showed an inhibition of 0.6%.
`CCOc1cc(CNc2ccc(S(N)(=O)=O)cc2)cc(Cl)c1OC` gave an inhibition of 2.7%.
`COc1ccc(C(=O)n2nnc3ccccc32)cc1OC` was tested, and the inhibition was 6%.
Molecule `CCOC(=O)CSc1[nH]c2cc(OC)ccc2c1[N+](=O)[O-]` has an inhibition of 9.3%.
`O=C(CSc1nnc2ccccn12)Nc1ccc2c(c1)OCO2` showed an inhibition of 13.7%.
`CC1=C(C(=O)N2CCOCC2)C(c2cccc(C)c2)NC(=S)N1` (configuration not stated) gave an inhibition of -12.7%.
`Nc1cc(Cl)ccc1N1CCCC1` gave an inhibition of 36.3%.
For `CCOc1cc(N2CCCC2)ccc1[N+](=O)[O-]`, the inhibition was 53.4% (active).
`COc1ccc(/C=N/NS(C)(=O)=O)c(OC)c1` showed an inhibition of 8.2%.
`CC(C)(C)NC(=O)Nc1ccc2nccnc2c1` was tested, and the inhibition was 35.1%.
Work on `C=CCc1ccccc1OCCNCc1ccccc1` yielded an inhibition of 1%.
For `COC(=O)c1cc(S(=O)(=O)n2nc(C)c(Br)c2C)c(Cl)cc1Cl`, the inhibition was -5%.
Work on `Oc1c(Cl)cc(Cl)cc1C=Nc1ccccc1N1CCCC1` yielded an inhibition of 33.7%.
With `CCOc1ccc(N/C(C)=C\C(=O)c2ccc3c(c2)OCCO3)cc1` the inhibition was 61.4% (active).
`CCC(=O)NC(c1ccc(OC)cc1)c1c(O)ccc2ccccc12` (configuration not stated) showed an inhibition of 44.2%.
